Screening results as filed in PubChem.
KCNH2 3.1 block = qHTS for Inhibitors of KCHN2 3.1: Mutant qHTS. activity change, % (tested at about 1.8 µM). 340,000 tested, 0.95% active. U2OS KCNH2 3.1, thallium flux FluxOr; hits give low values;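 active means maximum activity change below -70%; inconclusive means maximum activity change from -70% to -50%; inactive means maximum activity change above -50%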;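 further: thallium influx rate constant from kinetic fluorescence after stimulation buffer; on the % scale 0 is the no-effect control and ±100 the full control effect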
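Channel expression came from 3.1 mutant virus (1.77 x 10^8 /mL) applied to suspended U2OS cells for 4 h. Flux was tracked with FluxOr dye plus Red40 quencher, and kinetic rate constants normalized to controls.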
ALOX12 inh = Primary qHTS assay for inhibitors of human arachidonate 12S-lipoxygenase (ALOX12): Round 2; Polyunsaturated fatty acid lipoxygenase ALOX12 (Homo sapiens), P18054; purified 12hLO, xylenol orange hydroperoxide absorbance; 580,000 tested, 1.1% active; Potency, µM (series often up to 108 µM), without a hit: top-dose activity change, negative = inhibition, most hits filed as inhibitors; further: potency means the concentration at half of the fitted maximal effect; on the % scale 0 is the no-effect control and ±100 the full control effect
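Purified human 12hLO at 150 nM in 25 mM Hepes, 0.01% Triton X-100, pH 7.0, preincubated 15 min at room temperature with compound. Reaction started with 40 uM arachidonic acid, 30 min at room temperature. Hydroperoxide measured by Fe-xylenol orange, 573/405 nm absorbance ratio.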
hERG WT inh = qHTS for Inhibitors of KCHN2 3.1: Wildtype qHTS; U2OS, BacMam KCNH2, thallium flux FluxOr; hits give low values; AID 720551, 2013; activity change, % at 1.84 µM; 340,000 tested, 0.37% active; Voltage-gated inwardly rectifying potassium channel KCNH2 (Homo sapiens), Q12809;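 active means maximum activity change below -70%; inconclusive means maximum activity change between -70% and -50%; inactive means maximum activity change above -50%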; further: on the % scale 0 is the no-effect control and ±100 the full control effect
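U2OS cells were transduced with wild-type KCNH2 virus (2.03 x 10^8 / mL) for 4 h at room temperature, then cultured overnight at 37 C. Thallium flux was read with FluxOr dye. Rate constants were normalized to DMSO controls.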
Chronic BCR inh = qHTS Assay to Find Inhibitors of Chronic Active B-Cell Receptor Signaling; ABC-DLBCL IkBa-CBG/CBR reporter, luminescence ratio, 4 h; Potency, µM (series often up to 46.1 µM), for inactives: at the top dose activity change, negative = inhibition, usual class: inhibitors; 340,000 tested, 0.05% active; AID 493014, 2011; active means well fitted inhibition curve with a large enough effect in the signal ratio, with a control signal flat, not every such curve was filed as active; inconclusive means small, poorly fitted or top-dose-only effect, or effect the other way, or a change in a side signal; the % refers to the signal ratio;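 further: potency means the concentration at half of the fitted maximal effect; plate controls were basal doxycycline-induced cells for no effect and cells given 10 µM MG132 for full effect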
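Cell line TMD8 (human ABC DLBCL), stably expressing tet-inducible CBG68-IkBa fusion and CBR; IMDM/0.5% FBS; cpd up to 46 uM; dox induction, 4 h, 37C/5% CO2; dual luminescence; green/red ratio; MG132 control.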
LDHA inh = qHTS assay for inhibitors of human lactate dehydrogenase | activity change, % (values are at about 110 or 230 µM) | 480,000 tested, 0.15% active | purified LDHA, NADH/diaphorase-resazurin fluorescence; hits give low values | AID 1347041, 2019 | L-lactate dehydrogenase A chain (Homo sapiens), P00338; in the data active means activity change below about -30%; inconclusive means mostly about -25% to -30%;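 further: plate controls were DMSO wells for no effect and wells without enzyme for full effect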
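Human LDH5 at 2 nM final in Tris HCl pH 7.4 with 0.06 mM NADH and 0.2 mM pyruvate, reacted 5 minutes at room temperature. Remaining NADH coupled via diaphorase/resazurin; resorufin fluorescence read at 0 and 20 minutes, normalized to enzyme-free and DMSO wells.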
ClpP mod = qHTS Assay for Activators of ClpP. purified B. subtilis ClpP, FRET peptide cleavage, 20 min. Potency, µM (top dose mostly 57.5 µM), for the others: at the top dose activity change, negative = active. 340,000 tested, 1.9% active; active means well fitted falling curve with a large enough effect; inconclusive means small, poorly fitted or top-dose-only effect; inactive means no such curve, though single readings can be large or run the other way; further: potency means the concentration at half of the fitted maximal effect; the source files actives as falling curves though it sought activators and does not explain the sign; nearly all actives have a fitted effect of over 65% in size
Target sequence (P80244 whole entry, looked up): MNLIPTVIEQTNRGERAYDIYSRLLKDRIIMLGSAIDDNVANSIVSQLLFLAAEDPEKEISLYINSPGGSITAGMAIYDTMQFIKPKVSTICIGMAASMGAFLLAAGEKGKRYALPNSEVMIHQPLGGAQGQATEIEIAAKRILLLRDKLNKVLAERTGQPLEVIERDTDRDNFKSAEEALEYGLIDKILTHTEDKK
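Purified B. subtilis ClpP, 10 microg/mL final in Tris/HCl pH8 with KCl, BSA, glycerol and Tween-20, cleaved an Abz/nitrotyrosine-quenched decapeptide. Fluorescence (ex 320, em 430) was read at 0 and 20 min at room temperature. Delta was normalized to 5.8 microM ADEP and DMSO/no-enzyme controls.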
ClpP validation = qHTS Assay for Activators of ClpP: Hit Validation of Inhibitors; shares compounds with ClpP mod; purified B. subtilis ClpP, FRET-FV substrate cleavage, 20 min; Potency, µM (series often up to 57.5 µM), without a hit: at the highest dose activity change, negative = inhibition, hits mostly inhibitors; 470 tested, 40% active; further: potency means the concentration at half of the fitted maximal effect; on the % scale 0 is the no-effect control and ±100 the full control effect; nearly all actives have a fitted effect of over 70% in size
An asterisk follows results filed as active; ? = inconclusive; . = no result shown; [ ] = dose if it differs, or a comment. Sampled rows, rich in hits. Any-hit rate of the full collection: about 3%. Unless noted, the call rests on the fitted dose curve; in most records, active means well fitted curve in the direction sought with a large enough effect; inconclusive means small, poorly fitted or top-dose-only effect, or another doubt; inactive means no such curve, though single readings can be large; an effect the other way counts as inactive or inconclusive.

SMILES	KCNH2 3.1 block	ALOX12 inh	hERG WT inh	Chronic BCR inh	LDHA inh	ClpP mod	ClpP validation
Cc1ccccc1-c1noc(CSc2nc(C)c(C)n2C2CCCC2)n1	.	-12%	.	.	-2	.	.
CCc1nc2ccccc2c(C(=O)OCC(=O)N(C(C)C)C(C)C)c1C	.	-65%	.	.	-2	.	.
Cc1ccc(-c2cn3c(n2)sc2cc(C(=O)NCc4cccs4)ccc23)cc1	.	-16%	.	.	-9	7.1µM*	27µM*
COc1cc2c(cc1NC(=O)C(C)N1CCN(S(=O)(=O)c3ccccc3[N+](=O)[O-])CC1)oc1ccccc12 (stereo not drawn)	-6	0%	7	-5%	-4	-6%	.
Cc1c(C(=O)N2CCN(c3ccccn3)CC2)oc2c(F)cccc12	-18	-13%	9	?	-6	.	.
Cc1ccccc1NC(=O)c1cc2sccc2n1Cc1ccc(F)cc1	.	-14%	.	.	0	150%	?
CCCNC(=O)c1cnc2sc(N3CCCCCC3)nn2c1=O	.	?	.	.	-4	3.2µM*	1%
COc1ccc(Nc2cc(C(=O)NC3CCCC3)c3ccccc3n2)cc1	.	?	.	.	-4	38%	-10%
CCOc1ccccc1CNC(=O)c1cnc2sc(N3CCOCC3)nn2c1=O	.	-11%	.	.	-7	2.8µM*	0%
COc1ccc(Cc2nc(-c3ccc(Br)o3)no2)cc1	.	-4%	.	.	5	.	.
O=C(c1cccc(C(F)(F)F)c1)N1CCN(C/C=C/c2ccccc2)CC1	.	?	.	.	10	.	.
Cc1ccc(CCNC(=O)c2cc(C)nc3c2c(C)nn3-c2ccc(C)cc2)cc1	.	3%	.	.	-14	70%	27µM*
CCCCCn1c(=NC(=O)c2ccco2)c(C(=O)OCC)cc2c(=O)n3ccccc3nc21	3	-22%	1	1%	-6	16µM*	.
CCNc1c(NC(=O)Nc2cccc(Cl)c2)c(=O)oc2ccccc12	.	?	.	.	12	.	.
COc1ccc(CCN2C(=O)CN(C3CCCCCC3)C(=O)C2c2ccccc2F)cc1OC (stereo not drawn)	.	?	.	.	0	.	.
COc1ccc(C)cc1N/C(N)=N/c1nc(C)cc(C)n1	-45	3%	60	0%	-8	-3%	.
COc1cc2c(cc1NC(=O)C(C)N1CCN(S(=O)(=O)c3ccc(C)c(C)c3)CC1)oc1ccccc12 (stereo not drawn)	-3	-35%	-4	-16%	-6	3.2µM*	?
CCOC(=O)c1c(S(=O)(=O)N2CCCCC2)nn(C)c1C	.	?	.	.	8	.	.
Cc1c2c(nc3c(C(=O)NC4CCCC4)cnn13)CCCC2	-6	2%	-6	-2%	-8	7.1µM*	22µM*
O=C(NCCc1ccccc1)C1Cc2c(-c3ccccc3)ccnc2O1 (stereo not drawn)	.	1%	.	.	-5	?	-2%
COc1cccc(OC/C(=N\O)c2ccc(OCC(N)=O)cc2O)c1	.	52%	.	.	-18	.	.
O=C(O)CCn1c(SCc2cccc3ccccc23)nc2ccccc21	-14	-23%	11	?	-4	0%	.
Cc1ccc(-c2nc3cc(C(C)C)ccc3o2)cc1NC(=O)c1cc2ccccc2o1	.	-28%	.	.	-4	?	31µM*
COc1ccc(NC(=O)c2cccc(N3C(=O)C4C5C=CC(C6CC56)C4C3=O)c2)cc1 (stereo not drawn)	-13	477%	12	0%	-10	-3%	.
N#Cc1cn(CC(=O)Nc2ccc(F)c(F)c2)c2ccccc12	.	?	.	.	-3	.	.
SMILES	KCNH2 3.1 block	ALOX12 inh	hERG WT inh	Chronic BCR inh	LDHA inh	ClpP mod	ClpP validation
O=C(Cc1ccccc1)Nc1ccc(-c2nnc(-c3ccco3)o2)cc1	27	-7%	0	?	-10	8.9µM*	-21%
CC1CCN(S(=O)(=O)c2ccc3c(c2)CCN3C(=O)Nc2cccc(Br)c2)CC1	.	-6%	.	.	-7	59%	?
CCCn1cc(CN2CCC(n3nccc3NC(=O)c3ccccc3)CC2)c(C)n1	-33	0%	16	0%	-1	3.2µM*	0%
N#Cc1cccc(C(=O)Oc2ccccc2C(F)(F)F)c1	.	5%	.	.	13	.	.
Cc1cccc(-c2cc3nc(-c4ccccc4)cc(N4CCC5(CC4)OCCO5)n3n2)c1	11	-6%	-7	?	1	3.2µM*	24µM*
CN(C)C(=O)C1CN(C(=O)Cc2cccc(Cl)c2)CC12CCOCC2 (stereo not drawn)	.	18%	.	.	.	.	.
CCOC(=O)N1CCN(S(=O)(=O)c2ccc(C(=O)Nc3nc4ccccc4s3)cc2)CC1	-35	9%	-2	?	-5	116%	?
COc1ccc(NC2=CC(c3ccc(F)cc3)N(c3ccc(OC)cc3)C2=O)cc1 (stereo not drawn)	4	?	3	5%	3	94%	?
COc1ccccc1NC(=O)NC[C@H]1O[C@H](Cc2cc(-c3ccc(F)cc3)on2)CC[C@@H]1O	.	7%	.	.	.	.	.
CCN1CCN(c2cc(C)c3cc(NC(=S)N(C)Cc4ccccc4)ccc3n2)CC1	-70*	3%	-7	?	1	34%	16%
O=C1NC(c2ccco2)Nc2ccccc21 (stereo not drawn)	-7	0%	-3	16%	-4	10µM*	24µM*
Cc1cc(C)n(-c2nc3ccccc3nc2Nc2cccc(Cl)c2)n1	.	47%	.	.	0	.	.
Nc1c(C(=O)NCCN2CCOCC2)c2nc3ccccc3nc2n1-c1cccc(F)c1	0	249%	1	6%	-2	10µM*	22µM*
Cc1ccc(-c2nc(NCCN3CCOCC3)c3ccccc3n2)cc1	-22	2%	-2	7%	-5	-1%	.
O=C(NCc1ccccc1)C(c1ccc(-c2ccccc2)cc1)n1c(=O)c(-c2cc3ccccc3[nH]2)nc2ccccc21 (stereo not drawn)	.	-9%	.	.	-4	36%	10%
O=S(=O)(c1ccc2c(Cl)cccc2c1)N1CCN(c2nc(-c3cccs3)nc3ccccc23)CC1	.	.	.	.	-5	4.5µM*	22µM*
